Key:
Test in all cases: DAPPL (digital affinity profiling via proximity ligation, sequencing); 10 mM Tris-HCl pH 7.5, 50 mM NaCl, 1 mM DTT, 4% glycerol, room temperature, 30 min; GST-TFs on glutathione beads, 16-mer random dsDNA library, 0.1% formaldehyde crosslink after washing; high values mean tight binding
Conditions in all cases: protein: recombinant; tags: N-terminal GST; dsDNA, one strand shown
[1] = molecular target: T1, ELK1 (Homo sapiens, UniProt P19419 1-428)
T1 sequence: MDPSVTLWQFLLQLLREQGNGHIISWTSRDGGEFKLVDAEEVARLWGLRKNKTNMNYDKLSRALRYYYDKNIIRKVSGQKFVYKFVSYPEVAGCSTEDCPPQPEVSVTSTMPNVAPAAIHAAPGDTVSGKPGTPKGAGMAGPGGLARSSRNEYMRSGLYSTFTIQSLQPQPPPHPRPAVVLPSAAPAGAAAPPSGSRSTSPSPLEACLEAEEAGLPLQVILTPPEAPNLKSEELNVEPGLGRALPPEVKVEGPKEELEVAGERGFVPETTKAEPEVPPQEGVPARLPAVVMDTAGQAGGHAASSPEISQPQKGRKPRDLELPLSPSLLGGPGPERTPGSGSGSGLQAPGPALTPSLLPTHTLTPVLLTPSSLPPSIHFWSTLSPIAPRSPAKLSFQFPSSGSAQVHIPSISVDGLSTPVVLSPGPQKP
In short: (§1)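 Human transcription factors fused to GST were expressed in yeast, captured on glutathione beads, given DNA barcodes and pooled with a GST-only negative control. Pools were incubated with 200 nmole of a 16-mer random double-stranded DNA library in Tris/NaCl/DTT/glycerol buffer at room temperature for 30 min. They were then washed, crosslinked with 0.1% formaldehyde, proximity-ligated (BsaI/T4 ligase, 1 h, 37 °C), PCR-amplified and sequenced on an Illumina NextSeq500. Binding signal is each 6-mer's read frequency for a factor divided by its frequency for the GST control.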

[2] = molecular target: T2, GABPA (Homo sapiens, UniProt Q06546 1-454)
T2 sequence: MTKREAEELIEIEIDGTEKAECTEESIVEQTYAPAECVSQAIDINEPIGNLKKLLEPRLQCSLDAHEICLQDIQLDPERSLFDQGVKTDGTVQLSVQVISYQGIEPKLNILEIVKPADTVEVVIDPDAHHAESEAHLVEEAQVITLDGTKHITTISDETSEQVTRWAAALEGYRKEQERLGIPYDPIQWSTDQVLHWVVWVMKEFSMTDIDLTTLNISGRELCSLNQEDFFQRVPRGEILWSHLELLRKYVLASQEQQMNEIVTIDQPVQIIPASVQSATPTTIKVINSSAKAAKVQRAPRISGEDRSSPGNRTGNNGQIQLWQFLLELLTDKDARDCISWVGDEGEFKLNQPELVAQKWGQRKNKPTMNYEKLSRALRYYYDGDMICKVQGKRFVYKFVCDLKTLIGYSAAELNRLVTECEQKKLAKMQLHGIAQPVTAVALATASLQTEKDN
In short: as §1

[3] = molecular target: T3, ERG (Homo sapiens, UniProt P11308 1-479)
T3 sequence: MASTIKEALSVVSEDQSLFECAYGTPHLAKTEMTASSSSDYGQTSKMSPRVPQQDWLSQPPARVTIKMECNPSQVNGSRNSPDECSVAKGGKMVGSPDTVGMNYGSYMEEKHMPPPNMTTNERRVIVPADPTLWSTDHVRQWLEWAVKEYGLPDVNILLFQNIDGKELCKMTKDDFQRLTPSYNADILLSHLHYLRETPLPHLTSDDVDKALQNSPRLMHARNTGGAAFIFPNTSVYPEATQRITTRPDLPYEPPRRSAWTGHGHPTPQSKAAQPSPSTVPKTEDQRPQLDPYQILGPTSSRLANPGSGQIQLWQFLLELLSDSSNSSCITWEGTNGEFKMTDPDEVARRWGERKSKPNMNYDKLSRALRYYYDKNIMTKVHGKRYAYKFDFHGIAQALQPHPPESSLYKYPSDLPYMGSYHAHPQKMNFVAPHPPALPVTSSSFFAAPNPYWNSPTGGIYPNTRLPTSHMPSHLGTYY
In short: as §1

[4] = molecular target: ELF1 (Homo sapiens, UniProt P32519 1-619)
In short: as §1

[5] = molecular target: T4, EHF (Homo sapiens, UniProt Q9NZC4 1-300)
T4 sequence: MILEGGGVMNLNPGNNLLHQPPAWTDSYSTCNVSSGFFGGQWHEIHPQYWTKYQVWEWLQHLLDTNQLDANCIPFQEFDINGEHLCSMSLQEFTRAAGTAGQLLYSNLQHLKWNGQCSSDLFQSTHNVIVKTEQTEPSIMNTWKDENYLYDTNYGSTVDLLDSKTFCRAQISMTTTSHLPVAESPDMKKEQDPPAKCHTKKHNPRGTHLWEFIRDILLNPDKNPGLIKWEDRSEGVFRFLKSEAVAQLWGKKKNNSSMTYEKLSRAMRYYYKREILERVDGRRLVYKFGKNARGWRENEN
In short: as §1

[6] = molecular target: T5, FEV (Homo sapiens, UniProt Q99581 1-238)
T5 sequence: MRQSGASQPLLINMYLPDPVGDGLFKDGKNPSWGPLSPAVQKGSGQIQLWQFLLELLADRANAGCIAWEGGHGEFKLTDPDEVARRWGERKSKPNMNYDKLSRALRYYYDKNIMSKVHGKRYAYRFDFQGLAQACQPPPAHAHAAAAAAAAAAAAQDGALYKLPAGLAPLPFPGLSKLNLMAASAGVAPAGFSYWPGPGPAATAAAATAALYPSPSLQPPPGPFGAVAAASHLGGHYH
In short: as §1

[7] = molecular target: ETV5 (Homo sapiens, UniProt P41161 1-510)
In short: as §1

[8] = molecular target: ELF4 (Homo sapiens, UniProt Q99607 1-663)
In short: as §1

[9] = molecular target: T6, ELK4 (Homo sapiens, UniProt P28324-2 1-405)
T6 sequence: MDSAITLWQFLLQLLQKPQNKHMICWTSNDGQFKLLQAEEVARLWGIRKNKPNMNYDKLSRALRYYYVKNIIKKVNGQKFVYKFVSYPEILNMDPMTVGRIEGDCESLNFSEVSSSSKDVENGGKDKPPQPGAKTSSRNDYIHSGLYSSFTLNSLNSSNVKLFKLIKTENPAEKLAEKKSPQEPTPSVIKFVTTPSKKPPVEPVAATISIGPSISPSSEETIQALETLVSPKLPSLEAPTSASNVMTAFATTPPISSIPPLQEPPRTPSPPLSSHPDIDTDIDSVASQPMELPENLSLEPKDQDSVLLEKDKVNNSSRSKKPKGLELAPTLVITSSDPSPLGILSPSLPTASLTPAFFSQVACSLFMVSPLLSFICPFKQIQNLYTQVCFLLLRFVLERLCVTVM
In short: as §1

Chain of ELF1 (P32519 whole entry): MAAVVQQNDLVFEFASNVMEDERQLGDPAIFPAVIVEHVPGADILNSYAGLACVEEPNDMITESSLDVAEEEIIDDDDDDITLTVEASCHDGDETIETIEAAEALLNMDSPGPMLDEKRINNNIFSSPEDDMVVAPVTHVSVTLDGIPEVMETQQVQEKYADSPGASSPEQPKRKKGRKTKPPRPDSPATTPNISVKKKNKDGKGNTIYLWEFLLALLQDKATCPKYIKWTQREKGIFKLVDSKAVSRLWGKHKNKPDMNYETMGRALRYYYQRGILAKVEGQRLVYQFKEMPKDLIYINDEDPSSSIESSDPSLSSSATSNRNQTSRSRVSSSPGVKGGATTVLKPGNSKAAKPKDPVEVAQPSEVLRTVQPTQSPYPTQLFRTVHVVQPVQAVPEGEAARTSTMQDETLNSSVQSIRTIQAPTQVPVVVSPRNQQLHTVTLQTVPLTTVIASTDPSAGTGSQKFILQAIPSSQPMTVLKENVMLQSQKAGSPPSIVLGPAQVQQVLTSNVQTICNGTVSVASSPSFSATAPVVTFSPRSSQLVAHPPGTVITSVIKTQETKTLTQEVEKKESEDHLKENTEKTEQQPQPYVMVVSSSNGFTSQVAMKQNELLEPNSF
Chain of ETV5 (P41161 whole entry): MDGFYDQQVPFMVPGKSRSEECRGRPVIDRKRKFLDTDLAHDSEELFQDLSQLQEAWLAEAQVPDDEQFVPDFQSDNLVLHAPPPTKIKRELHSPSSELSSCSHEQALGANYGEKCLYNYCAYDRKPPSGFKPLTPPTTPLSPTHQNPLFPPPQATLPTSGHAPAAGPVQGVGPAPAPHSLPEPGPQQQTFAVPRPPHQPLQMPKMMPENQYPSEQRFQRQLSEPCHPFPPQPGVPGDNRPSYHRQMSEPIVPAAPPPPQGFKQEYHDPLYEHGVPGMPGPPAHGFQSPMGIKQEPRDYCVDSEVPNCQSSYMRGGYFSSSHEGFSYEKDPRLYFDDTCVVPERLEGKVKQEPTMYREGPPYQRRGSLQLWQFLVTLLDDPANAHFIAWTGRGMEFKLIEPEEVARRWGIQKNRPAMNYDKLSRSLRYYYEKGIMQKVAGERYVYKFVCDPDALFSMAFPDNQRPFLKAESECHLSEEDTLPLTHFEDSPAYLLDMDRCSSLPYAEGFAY
Chain of ELF4 (Q99607 whole entry): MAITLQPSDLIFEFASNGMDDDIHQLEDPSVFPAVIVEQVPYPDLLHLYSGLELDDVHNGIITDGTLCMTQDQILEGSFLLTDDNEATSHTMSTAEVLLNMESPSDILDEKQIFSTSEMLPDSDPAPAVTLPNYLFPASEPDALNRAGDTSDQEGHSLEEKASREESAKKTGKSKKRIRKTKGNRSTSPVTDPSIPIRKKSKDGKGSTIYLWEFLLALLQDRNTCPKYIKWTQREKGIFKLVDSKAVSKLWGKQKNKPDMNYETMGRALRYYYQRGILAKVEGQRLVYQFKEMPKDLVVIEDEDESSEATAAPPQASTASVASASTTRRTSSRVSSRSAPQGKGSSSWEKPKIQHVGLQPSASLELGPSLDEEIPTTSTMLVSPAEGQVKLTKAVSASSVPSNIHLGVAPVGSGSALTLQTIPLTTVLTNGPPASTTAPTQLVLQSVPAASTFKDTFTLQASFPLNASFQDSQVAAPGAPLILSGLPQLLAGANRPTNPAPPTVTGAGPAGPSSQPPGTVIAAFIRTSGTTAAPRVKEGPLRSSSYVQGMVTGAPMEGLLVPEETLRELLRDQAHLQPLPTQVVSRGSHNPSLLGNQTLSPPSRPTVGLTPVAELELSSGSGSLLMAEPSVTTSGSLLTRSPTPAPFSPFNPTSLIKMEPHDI

GTGCAT
binding signal [1]: 1.05 fold enrichment (6-mer frequency, TF over GST control) | binding signal [2]: 1.1 fold enrichment (6-mer frequency, TF over GST control) | binding signal [3]: 1.06 fold enrichment (6-mer frequency, TF over GST control) | binding signal [4]: 1.01 fold enrichment (6-mer frequency, TF over GST control) | binding signal [5]: 1.07 fold enrichment (6-mer frequency, TF over GST control) | binding signal [6]: 1.06 fold enrichment (6-mer frequency, TF over GST control) | binding signal [7]: 1.13 fold enrichment (6-mer frequency, TF over GST control) | binding signal [8]: 1.08 fold enrichment (6-mer frequency, TF over GST control) | binding signal [9]: 1.08 fold enrichment (6-mer frequency, TF over GST control)

Reference: publication PMC7862700, “An all-to-all approach to the identification of sequence-specific readers for epigenetic DNA modifications on cytosine”
